ChEMBL document CHEMBL3988442, “University of Dundee, Small-Polar-MMV Screening Library” (2021)
For some of these results: Entries with a potency or affinity are not part of this list.

Legend:
Parameters in all cases: scale not given: direction of the effect not stated beside the values
[1] = biological target: Protein translocase subunit SecA (Escherichia coli (strain K12)) (UniProt P10408); experiment: Assay to Identify E. coli SecA ATPase Inhibitors; type: functional; conditions: 30 µM
[2] = biological target: T1, Ubiquitin-activating enzyme e1, putative (Leishmania donovani (strain BPK282A1)) (UniProt E9BSI1); experiment: Leishmania donovani Ubiquitin Activating Enzyme (LdE1); type: functional; conditions: 30 µM
T1 sequence (whole entry): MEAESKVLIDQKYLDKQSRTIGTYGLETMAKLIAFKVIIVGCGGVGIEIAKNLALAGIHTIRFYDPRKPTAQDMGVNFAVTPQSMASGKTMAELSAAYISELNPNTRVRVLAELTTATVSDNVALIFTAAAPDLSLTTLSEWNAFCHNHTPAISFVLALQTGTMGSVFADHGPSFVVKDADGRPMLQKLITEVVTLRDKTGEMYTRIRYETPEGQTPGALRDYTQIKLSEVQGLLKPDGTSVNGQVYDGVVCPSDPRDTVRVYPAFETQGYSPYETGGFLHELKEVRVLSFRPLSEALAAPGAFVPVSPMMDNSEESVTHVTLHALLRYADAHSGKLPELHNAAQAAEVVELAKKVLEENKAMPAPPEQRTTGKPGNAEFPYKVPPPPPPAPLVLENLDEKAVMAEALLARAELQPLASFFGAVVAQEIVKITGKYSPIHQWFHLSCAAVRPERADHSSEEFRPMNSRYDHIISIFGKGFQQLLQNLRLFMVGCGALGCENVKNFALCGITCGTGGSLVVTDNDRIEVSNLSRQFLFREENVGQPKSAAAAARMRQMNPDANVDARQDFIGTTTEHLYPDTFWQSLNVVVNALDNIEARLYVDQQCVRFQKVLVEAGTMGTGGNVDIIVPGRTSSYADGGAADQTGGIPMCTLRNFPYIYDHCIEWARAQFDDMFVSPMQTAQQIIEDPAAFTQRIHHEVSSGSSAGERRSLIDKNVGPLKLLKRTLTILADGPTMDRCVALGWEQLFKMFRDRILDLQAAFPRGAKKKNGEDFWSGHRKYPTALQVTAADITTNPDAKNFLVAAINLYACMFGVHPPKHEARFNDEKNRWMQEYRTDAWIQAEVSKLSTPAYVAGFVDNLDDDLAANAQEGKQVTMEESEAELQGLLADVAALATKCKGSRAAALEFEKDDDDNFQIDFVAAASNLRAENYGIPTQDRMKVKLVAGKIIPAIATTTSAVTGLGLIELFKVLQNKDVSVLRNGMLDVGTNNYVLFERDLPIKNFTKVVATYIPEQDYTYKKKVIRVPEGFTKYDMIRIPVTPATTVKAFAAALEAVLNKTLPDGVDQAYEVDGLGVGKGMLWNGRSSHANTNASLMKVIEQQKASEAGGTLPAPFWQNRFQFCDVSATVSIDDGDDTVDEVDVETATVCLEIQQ

[3] = biological target: AMP-activated protein kinase, AMPK (Homo sapiens) (UniProt P54646+O43741+P54619+Q9UGJ0+Q9Y478+Q13131+Q9UGI9); experiment: AMP-dependent Kinase enzyme assay. An in vitro enzyme assay that detects ADP turnover that is directly proportional to AMPK activity. This uses naive AMPK that is activated during the assay with MK-8722; type: functional; conditions: 30 µM
[4] = biological target: Sialic acid-binding Ig-like lectin 9 (Homo sapiens) (UniProt Q9Y336); experiment: Hs-Siglec9 ALPHAscreen SOP 20170721; conditions: 10 µM
Sialic acid-binding Ig-like lectin 9 (Homo sapiens), sequence (Q9Y336 whole entry): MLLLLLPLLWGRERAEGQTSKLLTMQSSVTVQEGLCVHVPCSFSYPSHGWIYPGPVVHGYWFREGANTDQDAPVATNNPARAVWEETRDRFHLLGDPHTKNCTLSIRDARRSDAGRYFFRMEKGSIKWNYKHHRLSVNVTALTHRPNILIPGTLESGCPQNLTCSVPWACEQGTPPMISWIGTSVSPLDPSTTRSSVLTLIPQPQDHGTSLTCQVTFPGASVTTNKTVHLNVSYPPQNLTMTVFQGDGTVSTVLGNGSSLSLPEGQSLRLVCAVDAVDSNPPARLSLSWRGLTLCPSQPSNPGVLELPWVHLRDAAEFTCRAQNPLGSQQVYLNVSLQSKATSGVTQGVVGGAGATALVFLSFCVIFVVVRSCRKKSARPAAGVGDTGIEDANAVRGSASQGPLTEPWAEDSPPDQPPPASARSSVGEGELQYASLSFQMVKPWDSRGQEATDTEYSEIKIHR

[5] = test system: Trypanosoma cruzi; experiment: Trypanosoma cruzi phosphomannomutase and mannose-1-phosphate guanylyltransferase assay; type: functional; conditions: 10 µM
[6] = biological target: T2, Arginase-2, mitochondrial (Homo sapiens) (UniProt P78540); experiment: in vitro enzyme assay to detect the production of urea directly proportional to the activity of Arginase II; type: functional; conditions: 33.3 µM; further: in the data most compounds retested in dose-response had high values
T2 sequence (whole entry): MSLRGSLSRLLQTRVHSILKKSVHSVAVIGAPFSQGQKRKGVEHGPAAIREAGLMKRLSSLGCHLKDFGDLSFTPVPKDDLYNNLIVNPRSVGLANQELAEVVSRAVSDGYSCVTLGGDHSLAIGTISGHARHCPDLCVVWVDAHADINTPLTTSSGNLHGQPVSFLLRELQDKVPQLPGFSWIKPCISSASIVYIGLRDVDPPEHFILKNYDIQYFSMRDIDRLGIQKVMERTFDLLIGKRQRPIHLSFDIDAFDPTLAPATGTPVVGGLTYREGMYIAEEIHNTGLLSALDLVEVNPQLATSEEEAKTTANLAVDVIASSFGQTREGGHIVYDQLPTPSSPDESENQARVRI

[7] = biological target: T3, Proteasome subunit beta (Trypanosoma cruzi) (UniProt O96673); experiment: Trypanosoma cruzi proteasome chymotrypsin-like activity (TcProtChymo) assay.; further: in the data most compounds retested in dose-response had high values; type: functional; conditions: 9.37 µM
T3 sequence (whole entry): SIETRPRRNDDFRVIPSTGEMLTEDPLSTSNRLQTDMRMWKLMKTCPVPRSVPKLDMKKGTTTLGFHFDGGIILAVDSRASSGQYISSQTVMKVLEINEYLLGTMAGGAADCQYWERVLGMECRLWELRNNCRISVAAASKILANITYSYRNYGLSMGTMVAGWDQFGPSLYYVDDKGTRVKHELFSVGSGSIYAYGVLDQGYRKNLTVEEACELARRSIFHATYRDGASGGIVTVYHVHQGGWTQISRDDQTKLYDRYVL

[8] = species: Homo sapiens; experiment: To identify inhibition of the IFN signalling (Jak-Stat) pathway via expression of an eGFP reporter gene under the control of an IFN-stimulated response element (ISRE) containing MxA promoter.; type: functional; conditions: 30 µM
[9] = biological target: T4, Tyrosyl-tRNA synthetase, putative (Trypanosoma cruzi (strain CL Brener)) (UniProt Q4DSP6); experiment: Trypanosoma cruzi tyrosyl tRNA synthetase (TcYRS) _High Tyrosine SOP; type: functional; conditions: 30 µM; further: in the data most compounds retested in dose-response had high values
T4 sequence (whole entry): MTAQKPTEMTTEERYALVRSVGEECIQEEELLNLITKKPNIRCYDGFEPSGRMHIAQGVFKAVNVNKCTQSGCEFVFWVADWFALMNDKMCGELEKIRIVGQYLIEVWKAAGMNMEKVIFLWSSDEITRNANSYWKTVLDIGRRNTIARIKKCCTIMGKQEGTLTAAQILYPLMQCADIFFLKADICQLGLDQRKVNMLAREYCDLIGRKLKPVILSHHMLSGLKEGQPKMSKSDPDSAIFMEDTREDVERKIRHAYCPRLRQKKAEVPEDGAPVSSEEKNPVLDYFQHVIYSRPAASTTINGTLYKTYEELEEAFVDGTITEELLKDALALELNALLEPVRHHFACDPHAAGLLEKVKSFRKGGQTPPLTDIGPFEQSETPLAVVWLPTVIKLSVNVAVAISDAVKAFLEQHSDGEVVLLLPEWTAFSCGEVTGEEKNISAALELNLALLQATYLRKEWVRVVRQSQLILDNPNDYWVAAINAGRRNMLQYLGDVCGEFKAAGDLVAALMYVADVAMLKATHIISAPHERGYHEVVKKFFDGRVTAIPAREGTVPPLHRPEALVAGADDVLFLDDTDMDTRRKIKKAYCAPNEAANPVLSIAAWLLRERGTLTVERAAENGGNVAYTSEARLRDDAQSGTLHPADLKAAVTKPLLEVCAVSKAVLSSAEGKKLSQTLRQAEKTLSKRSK

[10] = biological target: T4, Tyrosyl-tRNA synthetase, putative (Trypanosoma cruzi (strain CL Brener)); experiment: Trypanosoma cruzi tyrosyl tRNA synthetase (TcYRS) SOP; type: functional; conditions: 30 µM
[11] = biological target: Chromo domain-containing protein 1 (Saccharomyces cerevisiae (strain ATCC 204508 / S288c) (Baker's yeast)) (UniProt P32657); experiment: ScCHD-1 Enzyme Inhibition Assay; type: functional; conditions: 30 µM; further: in the data most compounds retested in dose-response had high values
Chromo domain-containing protein 1 (Saccharomyces cerevisiae (strain ATCC 204508 / S288c) (Baker's yeast)), sequence (P32657 whole entry, the tested form may be a part): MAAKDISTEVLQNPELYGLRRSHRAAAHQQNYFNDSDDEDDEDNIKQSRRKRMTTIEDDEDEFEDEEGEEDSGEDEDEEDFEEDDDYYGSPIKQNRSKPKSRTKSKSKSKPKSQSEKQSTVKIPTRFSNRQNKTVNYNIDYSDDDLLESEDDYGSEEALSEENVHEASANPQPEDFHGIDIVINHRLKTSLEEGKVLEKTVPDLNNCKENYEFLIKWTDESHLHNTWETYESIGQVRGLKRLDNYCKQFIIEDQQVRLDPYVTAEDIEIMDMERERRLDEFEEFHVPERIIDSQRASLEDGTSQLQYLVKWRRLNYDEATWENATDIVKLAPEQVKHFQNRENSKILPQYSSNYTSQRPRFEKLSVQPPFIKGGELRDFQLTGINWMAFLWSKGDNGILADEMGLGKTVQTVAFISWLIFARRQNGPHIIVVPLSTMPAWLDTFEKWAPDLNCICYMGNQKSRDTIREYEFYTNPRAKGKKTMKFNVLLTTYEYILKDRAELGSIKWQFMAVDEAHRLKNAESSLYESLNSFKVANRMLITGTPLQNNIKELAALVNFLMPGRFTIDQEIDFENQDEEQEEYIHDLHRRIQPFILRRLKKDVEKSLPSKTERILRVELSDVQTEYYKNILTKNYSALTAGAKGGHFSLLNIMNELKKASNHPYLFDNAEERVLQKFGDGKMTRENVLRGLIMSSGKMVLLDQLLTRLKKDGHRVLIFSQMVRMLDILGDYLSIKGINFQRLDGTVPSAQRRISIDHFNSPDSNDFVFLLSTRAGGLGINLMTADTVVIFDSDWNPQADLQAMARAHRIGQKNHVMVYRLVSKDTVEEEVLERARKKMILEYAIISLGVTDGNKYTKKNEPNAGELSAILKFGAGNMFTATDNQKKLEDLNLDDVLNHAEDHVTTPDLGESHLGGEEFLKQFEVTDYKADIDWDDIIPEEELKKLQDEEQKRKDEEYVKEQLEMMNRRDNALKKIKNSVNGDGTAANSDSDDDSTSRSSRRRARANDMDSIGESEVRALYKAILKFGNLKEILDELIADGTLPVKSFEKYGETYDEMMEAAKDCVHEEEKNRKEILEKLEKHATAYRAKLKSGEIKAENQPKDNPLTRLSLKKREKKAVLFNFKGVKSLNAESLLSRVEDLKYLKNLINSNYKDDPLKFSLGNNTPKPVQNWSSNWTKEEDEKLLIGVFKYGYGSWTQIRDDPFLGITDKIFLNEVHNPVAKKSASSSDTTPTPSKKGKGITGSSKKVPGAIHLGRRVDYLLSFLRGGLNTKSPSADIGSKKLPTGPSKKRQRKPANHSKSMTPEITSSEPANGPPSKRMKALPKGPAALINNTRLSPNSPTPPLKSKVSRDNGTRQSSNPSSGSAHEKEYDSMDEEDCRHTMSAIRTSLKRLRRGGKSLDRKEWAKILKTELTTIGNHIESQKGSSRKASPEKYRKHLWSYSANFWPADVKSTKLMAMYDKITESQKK

Protein translocase subunit SecA (Escherichia coli (strain K12)), sequence (P10408 whole entry): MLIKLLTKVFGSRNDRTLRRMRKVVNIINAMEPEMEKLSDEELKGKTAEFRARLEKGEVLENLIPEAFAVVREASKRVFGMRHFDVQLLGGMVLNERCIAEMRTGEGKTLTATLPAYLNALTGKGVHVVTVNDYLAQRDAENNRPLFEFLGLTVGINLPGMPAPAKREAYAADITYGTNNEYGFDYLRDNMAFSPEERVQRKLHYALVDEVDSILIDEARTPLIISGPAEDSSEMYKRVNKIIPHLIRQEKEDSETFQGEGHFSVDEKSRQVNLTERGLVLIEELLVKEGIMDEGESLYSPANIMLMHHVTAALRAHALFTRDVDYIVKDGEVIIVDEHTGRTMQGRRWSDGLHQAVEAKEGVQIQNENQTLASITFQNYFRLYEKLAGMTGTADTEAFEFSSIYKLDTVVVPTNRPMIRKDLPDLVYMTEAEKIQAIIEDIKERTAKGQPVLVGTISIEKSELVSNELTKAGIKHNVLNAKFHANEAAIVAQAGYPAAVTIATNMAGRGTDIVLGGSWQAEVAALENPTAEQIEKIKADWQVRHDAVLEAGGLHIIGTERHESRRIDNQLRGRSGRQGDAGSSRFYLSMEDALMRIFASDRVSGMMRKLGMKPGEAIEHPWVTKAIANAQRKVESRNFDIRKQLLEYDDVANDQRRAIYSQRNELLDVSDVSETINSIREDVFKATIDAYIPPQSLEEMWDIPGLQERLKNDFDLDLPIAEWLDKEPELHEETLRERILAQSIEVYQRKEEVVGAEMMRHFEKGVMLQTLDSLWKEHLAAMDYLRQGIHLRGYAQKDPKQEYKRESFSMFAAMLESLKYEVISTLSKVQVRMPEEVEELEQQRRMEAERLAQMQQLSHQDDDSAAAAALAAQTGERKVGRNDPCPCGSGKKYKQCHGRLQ

SMILES: Cc1c(Br)cccc1C(=O)NC(C)CN1CCCC1=O (stereo unspecified)
- Percent Effect [1]: -3.78%
- Percent Effect [2]: 2.74%
- Percent Effect [3]: -2.6%
- Percent Effect [4]: -6.12%
- Percent Effect [5]: -2.35%
- Percent Effect [6]: 0.909%
- Percent Effect [7]: 7.1%
- Percent Effect [8]: 10%
- Percent Effect [9]: 1.07%
- Percent Effect [10]: 5%
- Percent Effect [11]: -5.51%

SMILES: Cn1cccc1C(=O)N1CCc2ncc(Cn3cccn3)n2CC1
- Percent Effect [1]: -5.21%
- Percent Effect [2]: 10.7%
- Percent Effect [3]: -0.846%
- Percent Effect [4]: -1.04%
- Percent Effect [5]: 2.32%
- Percent Effect [6]: -43.2%
- Percent Effect [7]: 0.513%
- Percent Effect [8]: -2.01%
- Percent Effect [9]: 2.08%
- Percent Effect [10]: 2.5%
- Percent Effect [11]: -3.31%

SMILES: O=C(Nc1ccc(N2CCCC2)nc1)N1CCc2ccccc2C1
- Percent Effect [1]: -3.4%
- Percent Effect [2]: 0%
- Percent Effect [3]: -13.6%
- Percent Effect [4]: 2.55%
- Percent Effect [5]: -6.45%
- Percent Effect [6]: 3.75%
- Percent Effect [7]: 20.7%
- Percent Effect [8]: 7.01%
- Percent Effect [9]: 15.8%
- Percent Effect [10]: 18.3%
- Percent Effect [11]: 0.41%

SMILES: CC(C(=O)N1CCc2ccccc2C1)n1cc(Br)cn1 (stereo unspecified)
- Percent Effect [1]: -0.393%
- Percent Effect [2]: 0%
- Percent Effect [3]: -6.91%
- Percent Effect [4]: 6.63%
- Percent Effect [5]: 4.42%
- Percent Effect [6]: -6.9%
- Percent Effect [7]: 7.82%
- Percent Effect [8]: 19.8%
- Percent Effect [9]: 4.3%
- Percent Effect [10]: 13.6%
- Percent Effect [11]: -3.62%

SMILES: Cc1cccc(N2CCN(CCCNC(=O)c3nccn3C)CC2)c1
- Percent Effect [1]: -2.68%
- Percent Effect [2]: 5.41%
- Percent Effect [3]: -5.72%
- Percent Effect [4]: -1.22%
- Percent Effect [5]: 4.49%
- Percent Effect [6]: 38.3%
- Percent Effect [7]: 12.9%
- Percent Effect [8]: 7.26%
- Percent Effect [9]: 11.9%
- Percent Effect [10]: 18.3%
- Percent Effect [11]: -2.27%

SMILES: NS(=O)(=O)CCNC(=O)C1(c2ccc(Br)cc2)CC1
- Percent Effect [1]: 2.05%
- Percent Effect [2]: 7.79%
- Percent Effect [3]: -1.42%
- Percent Effect [4]: 6.68%
- Percent Effect [5]: 4.23%
- Percent Effect [6]: -13.8%
- Percent Effect [7]: 13%
- Percent Effect [8]: -0.291%
- Percent Effect [9]: 2.15%
- Percent Effect [10]: 16.1%
- Percent Effect [11]: -2.63%

SMILES: O=C(c1cn(-c2cc(N3CCSCC3)ncn2)cn1)N1CCSCC1
- Percent Effect [1]: -2.69%
- Percent Effect [2]: 8.22%
- Percent Effect [3]: -3.54%
- Percent Effect [4]: -3.87%
- Percent Effect [5]: 6.27%
- Percent Effect [6]: -1.82%
- Percent Effect [7]: 24%
- Percent Effect [8]: -3.38%
- Percent Effect [9]: 7.53%
- Percent Effect [10]: 15%
- Percent Effect [11]: -3.99%

SMILES: O=C1O[C@@H]2CN(Cc3cccc(F)c3)C[C@@H]2N1CCCN1CCOCC1
- Percent Effect [1]: -1.1%
- Percent Effect [2]: 10.7%
- Percent Effect [3]: 4.3%
- Percent Effect [4]: 9.62%
- Percent Effect [5]: 2.82%
- Percent Effect [6]: 12.5%
- Percent Effect [7]: 21.3%
- Percent Effect [8]: 9.55%
- Percent Effect [9]: 3.83%
- Percent Effect [10]: 21%
- Percent Effect [11]: -10.6%

SMILES: O=S(=O)(C1CC1)N1CCOCC2(CCN(c3ccccn3)C2)C1 (stereo unspecified)
- Percent Effect [1]: -6.13%
- Percent Effect [2]: 1.33%
- Percent Effect [3]: 15.1%
- Percent Effect [4]: -7.58%
- Percent Effect [5]: -5.7%
- Percent Effect [6]: -6.51%
- Percent Effect [7]: 7.21%
- Percent Effect [8]: 3.01%
- Percent Effect [9]: -6.35%
- Percent Effect [10]: -5.13%
- Percent Effect [11]: -5.08%

SMILES: COc1c(CNCc2cccc(CN(C)C)c2)c(C)nn1C
- Percent Effect [1]: -7.85%
- Percent Effect [2]: 10.8%
- Percent Effect [3]: -5.13%
- Percent Effect [4]: 6.33%
- Percent Effect [5]: -2.17%
- Percent Effect [6]: -4.01%
- Percent Effect [7]: -0.36%
- Percent Effect [8]: 13.9%
- Percent Effect [9]: 4.43%
- Percent Effect [10]: 6.17%
- Percent Effect [11]: -5.81%

SMILES: COCCN(C)C[C@@H]1CN(C(=O)c2ccoc2)C[C@@H]1CO
- Percent Effect [1]: -3.19%
- Percent Effect [2]: 2.7%
- Percent Effect [3]: -0.15%
- Percent Effect [4]: 1.89%
- Percent Effect [5]: 6.56%
- Percent Effect [6]: -1.43%
- Percent Effect [7]: 5.34%
- Percent Effect [8]: 4.14%
- Percent Effect [9]: 6.88%
- Percent Effect [10]: 9.76%
- Percent Effect [11]: -2.44%
